Several values for one entry are separate records, joined by “and”; a condition that tells them apart may be missing. Equal values may be shown once. Some compounds were tested as several samples or in several runs, with calls that do not always agree. Activity calls are given as the source filed them. Where a call stands in place of a potency, no number is given. Unless noted, calls come from the whole dose curve; as a rule, active = well fitted curve in the direction sought with a large enough effect in the repeat runs; inconclusive = weak or mixed curves; inactive = no such curve, though single readings can be large; an effect the other way counts as inactive or inconclusive.
Experiments:
[1] = tested on: thyroid hormone receptor (rat, GH3 cells); assay: qHTS assay to identify small molecule agonists of the thyroid receptor (TR) signaling pathway (AID 743066; calls by dose curve)
[2] = target: Estrogen receptor (Homo sapiens) (UniProt P03372); assay: qHTS assay to identify small molecule antagonists of the estrogen receptor alpha (ER-alpha) signaling pathway (AID 743069; active = well fitted curve in the direction sought with a large enough effect in the signal ratio in the repeat runs, not every such curve was filed as active; inconclusive = weak or mixed curves, or effect the other way; inactive = no such curve, though single readings can be large or run the other way; the % refers to the signal ratio)
Method in brief: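 HEK293 ER-alpha-UAS-bla GripTite cells, held overnight in 2% charcoal-stripped FBS, 5,000 cells/well, preincubated 4 h, then compound plus 17beta-estradiol for 18 h at 37C. Beta-lactamase read by LiveBLAzer B/G FRET substrate, 2 h at room temperature.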

[3] = qHTS assay to identify small molecule antagonists of the estrogen receptor alpha (ER-alpha) signaling pathway - cell viability counter screen (AID 743074; calls by dose curve;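 note: HEK293 cells carrying ER-alpha-UAS-bla reporter stimulated with 17beta-estradiol; nearly all actives have a fitted effect of over 45% in size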)
[4] = target: Estrogen receptor (Homo sapiens) (UniProt P03372); assay: qHTS assay to identify small molecule agonists of the estrogen receptor alpha (ER-alpha) signaling pathway (AID 743075; calls by dose curve; note: potency is the fitted concentration of half-maximal effect)
[5] = target: Estrogen receptor (Homo sapiens) (UniProt P03372); assay: qHTS assay to identify small molecule agonists of the estrogen receptor alpha (ER-alpha) signaling pathway using the BG1 cell line (AID 743079); note: nearly all actives have a fitted effect of over 20% in size; note: potency is the fitted concentration of half-maximal effect
[6] = qHTS assay to identify small molecule antagonists of the estrogen receptor alpha (ER-alpha) signaling pathway using the BG1 cell line (AID 743080; calls by dose curve;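 note: BG1 cells stimulated with 17beta-estradiol alongside compound; nearly all actives have a fitted effect of over 25% in size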; note: potency is the fitted concentration of half-maximal effect)
Method in brief: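 Endogenous full-length ER-alpha in BG1-Luc-4E2 cells drives a stably integrated 4×ERE luciferase gene; compounds were tested against 17beta-estradiol over 21.5 h, with luminescence and multiplexed viability fluorescence recorded.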

[7] = qHTS assay to identify small molecule antagonists of the estrogen receptor alpha (ER-alpha) signaling pathway using the BG1 cell line - cell viability counter screen (AID 743081);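 note: compound given together with 17beta-estradiol as the ER stimulus; series mostly up to about 70 µM; nearly all actives have a fitted effect of over 45% in size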
Aromatase (Homo sapiens) = Aromatase (Homo sapiens) (UniProt P11511); assay: qHTS assay to identify aromatase inhibitors (AID 743083); note: nearly all actives have a fitted effect of over 55% in size; note: potency is the fitted concentration of half-maximal effect
[8] = qHTS assay to identify aromatase inhibitors - cell viability counter screen (AID 743084);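 note: cells stimulated with testosterone during compound exposure; nearly all actives have a fitted effect of over 55% in size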; note: potency is the fitted concentration of half-maximal effect
[9] = target: Aryl hydrocarbon receptor (Homo sapiens) (UniProt P35869); assay: qHTS assay to identify small molecule that activate the aryl hydrocarbon receptor (AhR) signaling pathway (AID 743085); note: nearly all actives have a fitted effect of over 15% in size; note: potency is the fitted concentration of half-maximal effect;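 for activation: HG2L7.5c1 human HepG2 liver cells with stably integrated DRE-driven firefly reporter; series mostly up to about 70 µM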
Method in brief: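 A multiplexed format paired cell viability (CellTiter-Fluor fluorescence) with AhR-dependent luciferase output (ONE-Glo luminescence) in the same wells of HepG2 DRE-luc cells after 24 h compound exposure at 37C.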

[10] = qHTS assay to identify small molecule that activate the aryl hydrocarbon receptor (AhR) signaling pathway - cell viability counter screen (AID 743086);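 note: HepG2 liver cells carrying the AhR DRE luciferase reporter; series mostly up to about 70 µM; nearly all actives have a fitted effect of over 45% in size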
Method in brief: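 HepG2-AhR-luc (HG2L7.5c1) cells, 4000/well, treated 24 h at 37 C with compound; viability measured as CellTiter-Fluor fluorescence after 30 min in the same wells as the luciferase read.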

[11] = target: Peroxisome proliferator-activated receptor gamma (Homo sapiens) (UniProt P37231); assay: qHTS assay to identify small molecule agonists of the peroxisome proliferator-activated receptor gamma (PPARg) signaling pathway (AID 743094; active = well fitted activation curve with a large enough effect in the signal ratio in the repeat runs, not every such curve was filed as active; inconclusive = weak or mixed curves, or effect the other way; inactive = no such curve, though single readings can be large or run the other way; the % refers to the signal ratio)
Method in brief: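 Compounds dissolved in DMSO were added to PPARg UAS-bla HEK293H cells for 17 h at 37C, and reporter expression was quantified by fluorescence intensity after 1 h with LiveBLAzer B/G FRET substrate.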

[12] = target: Peroxisome proliferator-activated receptor gamma (Homo sapiens) (UniProt P37231); assay: qHTS assay to identify small molecule antagonists of the peroxisome proliferator-activated receptor gamma (PPARg) signaling pathway (AID 743191; calls by dose curve; note: series mostly up to about 63 µM; nearly all actives have a fitted effect of over 30% in size)
Method in brief: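 GeneBLAzer PPARg UAS-bla HEK293H cells, 5 h post-plating, exposed to compounds 17 h at 37C. LiveBLAzer B/G FRET substrate added for 1 h at room temperature; beta-lactamase reporter read by fluorescence intensity.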

[13] = qHTS assay to identify small molecule antagonists of the peroxisome proliferator-activated receptor gamma (PPARg) signaling pathway - cell viability counter screen (AID 743194); note: nearly all actives have a fitted effect of over 55% in size
Method in brief: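 Cytotoxicity counter screen in PPARg-bla HEK293H cells, same wells as reporter assay. Compounds plus 50 nM rosiglitazone (final) for 17 h at 37 C, then viability read by CellTiter-Glo luminescence.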

[14] = qHTS assay for small molecule agonists of the antioxidant response element (ARE) signaling pathway (AID 743202; active = well fitted activation curve with a large enough effect in the signal ratio in the repeat runs, not every such curve was filed as active; inconclusive = weak or mixed curves, or effect the other way; inactive = no such curve, though single readings can be large or run the other way; the % refers to the signal ratio; note: potency is the fitted concentration of half-maximal effect)
Method in brief: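 ARE-bla HepG2 cells (beta-lactamase reporter under the antioxidant response element), plated 5 hours, then exposed to compounds 16 hours at 37 C. LiveBLAzer B/G FRET substrate added for 2 hours at room temperature; fluorescence intensity read.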

[15] = qHTS assay for small molecule agonists of the antioxidant response element (ARE) signaling pathway - cell viability counter screen (AID 743203; calls by dose curve; note: nearly all actives have a fitted effect of over 55% in size)
Method in brief: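 Following 16 hrs of compound treatment at 37C, HepG2 cells with an ARE-controlled beta-lactamase gene were lysed with CellTiter-Glo. Luminescence was read after 30 min at room temperature.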

[16] = qHTS assay for small molecule activators of the heat shock response signaling pathway - cell viability counter screen (AID 743209); note: nearly all actives have a fitted effect of over 50% in size
Method in brief: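 Readout: CellTiter-Glo luminescence, 30 min at room temperature. System: HSE-bla HeLa cells, 1500/well, plated overnight. Treatment: compounds in DMSO, 5 h at 37 C.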

[17] = qHTS assay for small molecule activators of the heat shock response signaling pathway (AID 743210; active = well fitted activation curve with a large enough effect in the signal ratio in the repeat runs, with a control signal flat, not every such curve was filed as active; inconclusive = weak or mixed curves; the % refers to the signal ratio; note: series mostly up to about 63 µM)
Method in brief: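 HSE-bla HeLa cells (beta-lactamase reporter under heat shock response elements), plated overnight, then exposed to compounds 5 h at 37 C; LiveBLAzer B/G FRET substrate added, 2.5 h at room temperature, fluorescence intensity read.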

[18] = qHTS assay to identify small molecule agonists of the peroxisome proliferator-activated receptor delta (PPARd) signaling pathway - cell viability counter screen (AID 743211); note: nearly all actives have a fitted effect of over 55% in size
Method in brief: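 Tox21 library compounds, delivered in DMSO, were incubated 17 h with PPARd-bla HEK293H cells; cytotoxicity was taken from CellTiter-Glo luminescence read 30 min after reagent addition.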

[19] = target: Peroxisome proliferator-activated receptor delta (Homo sapiens) (UniProt Q03181); assay: qHTS assay to identify small molecule agonists of the peroxisome proliferator-activated receptor delta (PPARd) signaling pathway (AID 743212; calls by dose curve)
Method in brief: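 GeneBLAzer UAS-bla HEK293H cells carrying a PPARδ construct were exposed to compounds at 37 °C. Beta-lactamase activity was read by FRET fluorescence after 2 h at room temperature with LiveBLAzer B/G substrate.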

Sequence of Estrogen receptor (Homo sapiens) (P03372 whole entry, looked up): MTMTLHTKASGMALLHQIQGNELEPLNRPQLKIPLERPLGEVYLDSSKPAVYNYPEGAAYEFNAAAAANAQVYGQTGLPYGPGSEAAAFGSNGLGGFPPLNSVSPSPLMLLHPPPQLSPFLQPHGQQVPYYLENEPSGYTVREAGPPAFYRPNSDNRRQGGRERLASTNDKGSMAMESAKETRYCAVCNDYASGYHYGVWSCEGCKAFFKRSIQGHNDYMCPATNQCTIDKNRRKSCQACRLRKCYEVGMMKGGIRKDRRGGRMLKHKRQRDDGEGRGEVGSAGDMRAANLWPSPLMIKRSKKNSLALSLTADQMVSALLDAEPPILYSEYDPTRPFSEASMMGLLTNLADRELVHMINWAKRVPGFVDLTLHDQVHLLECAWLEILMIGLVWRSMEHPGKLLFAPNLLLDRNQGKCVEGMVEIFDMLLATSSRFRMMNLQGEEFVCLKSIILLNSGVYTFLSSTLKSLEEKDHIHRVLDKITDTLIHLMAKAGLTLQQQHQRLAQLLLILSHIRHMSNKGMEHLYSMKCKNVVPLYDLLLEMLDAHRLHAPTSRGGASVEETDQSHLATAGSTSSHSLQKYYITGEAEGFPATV
Sequence of Peroxisome proliferator-activated receptor delta (Homo sapiens) (Q03181 whole entry, looked up): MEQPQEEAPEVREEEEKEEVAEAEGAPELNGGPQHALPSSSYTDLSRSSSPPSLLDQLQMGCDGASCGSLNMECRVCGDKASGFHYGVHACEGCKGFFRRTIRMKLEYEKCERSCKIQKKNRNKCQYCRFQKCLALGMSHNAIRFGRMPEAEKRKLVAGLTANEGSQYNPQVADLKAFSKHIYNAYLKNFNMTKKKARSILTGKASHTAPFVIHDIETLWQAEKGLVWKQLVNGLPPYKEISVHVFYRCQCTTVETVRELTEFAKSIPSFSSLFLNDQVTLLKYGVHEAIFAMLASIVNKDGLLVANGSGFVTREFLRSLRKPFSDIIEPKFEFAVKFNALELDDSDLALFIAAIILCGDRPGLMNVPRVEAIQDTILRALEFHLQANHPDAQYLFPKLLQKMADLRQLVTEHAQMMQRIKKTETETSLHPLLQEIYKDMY
Sequence of Aryl hydrocarbon receptor (Homo sapiens) (P35869 whole entry, looked up): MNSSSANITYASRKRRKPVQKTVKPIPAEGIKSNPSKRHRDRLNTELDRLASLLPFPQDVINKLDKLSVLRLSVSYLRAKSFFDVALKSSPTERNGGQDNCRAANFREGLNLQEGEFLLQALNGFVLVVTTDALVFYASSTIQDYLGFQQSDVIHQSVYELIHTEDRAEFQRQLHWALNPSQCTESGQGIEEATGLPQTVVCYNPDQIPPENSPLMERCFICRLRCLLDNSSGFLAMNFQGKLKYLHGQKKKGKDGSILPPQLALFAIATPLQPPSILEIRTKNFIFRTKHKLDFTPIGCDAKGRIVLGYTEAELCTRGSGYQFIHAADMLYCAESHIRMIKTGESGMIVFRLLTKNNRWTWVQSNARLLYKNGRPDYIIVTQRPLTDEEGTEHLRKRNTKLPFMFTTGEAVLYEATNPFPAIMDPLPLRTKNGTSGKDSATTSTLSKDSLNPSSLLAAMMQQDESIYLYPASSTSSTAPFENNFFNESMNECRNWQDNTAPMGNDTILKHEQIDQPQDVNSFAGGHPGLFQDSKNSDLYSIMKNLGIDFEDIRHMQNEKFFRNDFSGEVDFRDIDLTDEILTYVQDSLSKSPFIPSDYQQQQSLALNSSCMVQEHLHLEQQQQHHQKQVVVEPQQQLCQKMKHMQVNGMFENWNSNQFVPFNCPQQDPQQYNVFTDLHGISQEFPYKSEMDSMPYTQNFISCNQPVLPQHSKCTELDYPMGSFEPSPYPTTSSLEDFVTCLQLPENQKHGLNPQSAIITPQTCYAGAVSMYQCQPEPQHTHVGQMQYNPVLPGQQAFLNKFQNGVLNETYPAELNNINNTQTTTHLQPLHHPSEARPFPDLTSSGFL
Sequence of Peroxisome proliferator-activated receptor gamma (Homo sapiens) (P37231 whole entry, looked up): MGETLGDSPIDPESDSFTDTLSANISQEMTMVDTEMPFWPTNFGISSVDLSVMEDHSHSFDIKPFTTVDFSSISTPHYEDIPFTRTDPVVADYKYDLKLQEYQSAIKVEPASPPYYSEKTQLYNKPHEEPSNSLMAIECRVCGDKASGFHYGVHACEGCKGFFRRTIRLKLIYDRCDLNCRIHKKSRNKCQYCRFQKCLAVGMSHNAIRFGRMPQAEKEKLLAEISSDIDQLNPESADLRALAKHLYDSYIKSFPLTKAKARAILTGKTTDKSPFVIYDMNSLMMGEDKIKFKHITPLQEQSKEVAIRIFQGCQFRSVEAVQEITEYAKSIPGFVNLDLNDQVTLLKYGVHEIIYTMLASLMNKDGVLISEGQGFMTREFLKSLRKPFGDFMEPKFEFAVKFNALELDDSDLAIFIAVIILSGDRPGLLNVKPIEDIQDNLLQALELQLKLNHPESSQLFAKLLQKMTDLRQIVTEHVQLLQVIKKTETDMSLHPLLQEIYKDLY
Sequence of Aromatase (Homo sapiens) (P11511 whole entry, looked up): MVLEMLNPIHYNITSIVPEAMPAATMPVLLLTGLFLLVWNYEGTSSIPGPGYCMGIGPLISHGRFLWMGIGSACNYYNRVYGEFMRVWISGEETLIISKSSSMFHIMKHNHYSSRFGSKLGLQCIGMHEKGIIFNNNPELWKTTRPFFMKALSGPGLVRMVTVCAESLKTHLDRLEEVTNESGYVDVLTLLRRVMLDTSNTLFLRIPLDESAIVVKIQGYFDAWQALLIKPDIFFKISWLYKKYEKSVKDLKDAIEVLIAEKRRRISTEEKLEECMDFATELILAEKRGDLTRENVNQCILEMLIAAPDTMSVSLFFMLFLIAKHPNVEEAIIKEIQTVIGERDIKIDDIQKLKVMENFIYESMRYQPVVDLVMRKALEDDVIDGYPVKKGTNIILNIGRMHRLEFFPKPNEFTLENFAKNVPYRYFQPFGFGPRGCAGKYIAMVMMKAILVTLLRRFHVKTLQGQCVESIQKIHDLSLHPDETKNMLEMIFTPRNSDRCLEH

Compound | outcome [1] | Potency [2] | Potency [3] | Potency [4] | Potency [5] | Potency [6] | Potency [7] | Potency (Aromatase (Homo sapiens)) | Potency [8] | Potency [9] | Potency [10] | outcome [11] | Potency [12] | Potency [13] | Potency [14] | Potency [15] | Potency [16] | outcome [17] | Potency [18] | outcome [19]
OC[C@@H](O)[C@@H](O)[C@H](O)[C@@H](O)CO | inactive | inactive | inactive | inactive | inactive | inactive | inactive | inactive | inactive | inactive | inactive | inactive | inactive | inactive | inactive | inactive | inactive | inactive | inactive | –
C=C(C)C(=O)OCCCCCCCCCCCC | inactive | inactive | inactive | inactive | inactive | inactive | inactive | inactive | inactive | inactive | inactive | inactive | inactive | inactive | inactive | inactive | inactive | inactive | inactive | inactive
Nc1cc(-c2ccncc2)c[nH]c1=O | inactive | inactive | inactive | inactive | inactive | inactive | inactive | inactive | inactive | inactive | inactive | inactive | inactive | inactive | – | inactive | inactive | inactive | inactive | inactive
Cc1cc(=O)[nH]c(C(C)C)n1 | inactive | inactive | inactive | inactive | inactive | inactive | inactive | inactive | inactive | inactive | inactive | inactive | inactive | inactive | inactive | inactive | inactive | inactive | inactive | inactive
O=Nc1ccc(O)cc1 | inactive | inactive | inactive | inactive | inactive | inactive | inactive | inactive | inactive | 53.2 µM (active) and inactive | inactive | inactive | inactive | inactive | inactive | inactive | inactive | inactive | inactive | inactive
NCc1cccc(CN)c1 | inactive | inactive | inactive | inactive | inactive | inactive | inactive | inactive | inactive | inactive | inactive | inactive | inactive | inactive | inactive | inactive | inactive | inactive | inactive | inactive
CC1=C(/C=C/C(C)=C/C=C/C(C)=C/CO)C(C)(C)CCC1 | inactive | inactive | inactive | 8.49 µM [inconclusive] (active) and inactive | 944 nM (active) and inactive | 15 µM (active) and 7.79 µM (active) and inactive | inactive | inactive and 28.8 µM (active) | inactive and 72.3 µM (active) | inactive | inactive | inactive | – | inactive | 61.9 µM (active) and 57.4 µM (active) | inactive | inactive | – | – | –

Reference: PubChem BioAssay (Tox21)
